Laboratory results as given in PubChem BioAssay (Tox21).
Records with an inconclusive call do not appear. A call without a number means that no potency is given here. Calls of active or inactive are those of the source. The call rests on the fitted dose curve; in most records, active means well fitted cell-killing curve with a large enough effect in the repeat runs; inconclusive means weak or mixed curves; inactive means flat fitted curve, though single readings scatter.

test: qHTS assay to identify small molecule antagonists of the estrogen receptor beta (ER-beta) signaling pathway - cell viability counter screen (AID 1259382); settings: ER-beta-UAS-bla HEK293T viability, CellTiter-Glo luminescence, 16 h; series mostly up to 92.4 µM; further: nearly all actives have a fitted effect of over 55% in size
Text: U.S. Tox21 Program National Center for Advancing Translational Sciences [NCATS] NIH Chemical Genomics Center [NCGC] U.S. Environmental Protection Agency [EPA] National Institutes of Environmental Health Sciences [NIEHS] National Toxicology Program [NTP] U.S. Food and Drug Administration [FDA] Tox21 Assay Overview: Estrogen receptor (ER), a nuclear hormone receptor, plays an important role in development, metabolic homeostasis and reproduction. Two subtypes of ER, ER-alpha and ER-beta, have similar expression patterns with some uniqueness in both types. Endocrine disrupting chemicals (EDCs) and their interactions with steroid hormone receptors like ER causes disruption of normal endocrine function. To identify the compounds that inhibit ER signaling, an ER-beta-UAS-bla GripTite cell line (Life Technologies, Madison, WI, USA) containing a beta-lactamase reporter gene under the control of an UAS response element was used to screen Tox21 10K compound library. The cytotoxicity of the Tox21 compound library against the ER-beta-bla cell line was tested in parallel by measuring the cell viability using CellTiter-Glo assay in the same wells.
Tox21 Assay Protocol Summary: ER-beta-UAS-bla HEK293T cells were dispensed at 2,000 cells/4 uL of assay medium containing 2% charcoal stripped FBS per well into black wall/clear-bottom 1536-well plates using a Multidrop Combi (ThermoFisher Scientific, Waltham, MA) dispenser. After the assay plates were incubated at a 37C and 5% CO2 for 6 hr, 23 nL of compounds dissolved in DMSO, positive controls or DMSO only was transferred to the assay plate by a Pintool station (Kalypsys, San Diego, CA), followed by addition of 1 uL (1nM as final concentration) of 17-beta-estradiol (E2) in assay medium using a Flying Reagent Dispenser (FRD, Aurora Discovery, San Diego, CA). The plates were incubated at 37C and 5% CO2 for 16 hr. Then 1 uL of LiveBLAzer B/G FRET substrate was added using a Flying Reagent Dispenser, the plates were incubated at room temperature for 2 hours, and fluorescence intensity was measured by an Envision plate reader (PerkinElmer, Shelton, CT). For cell viability readout that measures cytotoxicity, 4 uL/well of CellTiter-Glo reagent was added into the assay plates using a FRD. After 30 min incubation at room temperature, the luminescence intensity in the plates was measured using a ViewLux (PerkinElmer) plate reader.

Structure (SMILES)	Potency
N=C(N)c1ccc(OCCCCCOc2ccc(C(=N)N)cc2)cc1	inactive
Cc1ccc(C)c(OCCCC(C)(C)C(=O)O)c1	inactive
Nc1ccc(C(=O)O)cc1	inactive
Nc1ccc(O)c(C(=O)O)c1	inactive
O=c1ccc2ccccc2o1	inactive
CC(=O)Nc1nnc(S(N)(=O)=O)s1	inactive
NC(=O)c1cnccn1	inactive
O=C(O)CCC(=O)O	inactive
NC(N)=NC(=O)c1nc(Cl)c(N)nc1N	inactive
O=c1cc[nH]c(=S)[nH]1	inactive
O=NO	inactive
CCCCCCCCCCCCCCCC(=O)O	inactive
CC(O)C(=O)O (stereo not given)	inactive
CCCCC(CC)COC(=O)/C=C/c1ccc(OC)cc1 (stereo not given)	inactive
O=C(O)c1[nH]n(-c2ccc(S(=O)(=O)O)cc2)c(=O)c1N=Nc1ccc(S(=O)(=O)O)cc1	inactive
CC1(C)[C@@H]2CC[C@@]1(C)C(=O)C2	inactive
NC(N)=O	inactive
CC(O)CN(CCN(CC(C)O)CC(C)O)CC(C)O (stereo not given)	inactive
Oc1ccc(/C=C/c2cc(O)cc(O)c2)cc1	inactive
OCCc1ccccc1	inactive

Structure (SMILES)	Potency
C[C@]12C=CC(=O)C=C1CC[C@@H]1[C@@H]2[C@@H](O)C[C@@]2(C)[C@H]1CC[C@]2(O)C(=O)CO	inactive
Cn1cc[nH]c1=S	inactive
Cc1cc(=O)[nH]c(=S)[nH]1	inactive
NC(=O)NC1NC(=O)NC1=O (stereo not given)	inactive
Cc1noc(NS(=O)(=O)c2ccc(N)cc2)c1C	inactive
O=C1CN(/N=C/c2ccc([N+](=O)[O-])o2)C(=O)N1	inactive
OC(Cn1cncn1)(Cn1cncn1)c1ccc(F)cc1F	inactive
CC(O)CO (stereo not given)	inactive
CCCNC(=O)NS(=O)(=O)c1ccc(Cl)cc1	inactive
COc1ccc2[nH]cc(CCNC(C)=O)c2c1	inactive
NS(=O)(=O)c1cc(C(=O)O)c(NCc2ccco2)cc1Cl	inactive
COc1c2occc2cc2ccc(=O)oc12	inactive
Nc1ccn([C@H]2CC[C@@H](CO)O2)c(=O)n1	inactive
O=C(O)c1cccnc1	inactive
CC(C)(Oc1ccc(C2CC2(Cl)Cl)cc1)C(=O)O (stereo not given)	inactive
O=S(=O)(O)c1ccc2cc(O)ccc2c1	inactive
CCCCOC(=O)CC(CC(=O)OCCCC)(OC(C)=O)C(=O)OCCCC	inactive
O=C(O)c1cc(N=Nc2ccc(S(=O)(=O)Nc3ccccn3)cc2)ccc1O	inactive
O=C(O)CCCCCCCC(=O)O	inactive
Nc1ccc(S(=O)(=O)c2ccc(N)cc2)cc1	inactive
